Reference: PubChem BioAssay AID1220 (Sanford-Burnham Center for Chemical Genomics, 2008)
The campaign covered roughly 190,000 compounds. About 1,300 (0.68%) were called active. Many of the other results were omitted from the sample, so actives are more common in it than they were. Unmarked numbers belong to inactive results. Rule as the data show it: active = inhibition above about 50%; inactive = the rest.

The molecules below were run against Mannose-6-phosphate isomerase (Homo sapiens) (UniProt P34949) (assay: MPI inhibition at elevated mannose 6-phosphate – biochemical, fluorescence intensity, high mannose 6-phosphate, primary screen (AID 1220)). Conditions: recombinant PMI enzyme, coupled fluorescence intensity; at 20 µM; active compounds read high.
Chain of Mannose-6-phosphate isomerase (Homo sapiens) (P34949 whole entry, looked up): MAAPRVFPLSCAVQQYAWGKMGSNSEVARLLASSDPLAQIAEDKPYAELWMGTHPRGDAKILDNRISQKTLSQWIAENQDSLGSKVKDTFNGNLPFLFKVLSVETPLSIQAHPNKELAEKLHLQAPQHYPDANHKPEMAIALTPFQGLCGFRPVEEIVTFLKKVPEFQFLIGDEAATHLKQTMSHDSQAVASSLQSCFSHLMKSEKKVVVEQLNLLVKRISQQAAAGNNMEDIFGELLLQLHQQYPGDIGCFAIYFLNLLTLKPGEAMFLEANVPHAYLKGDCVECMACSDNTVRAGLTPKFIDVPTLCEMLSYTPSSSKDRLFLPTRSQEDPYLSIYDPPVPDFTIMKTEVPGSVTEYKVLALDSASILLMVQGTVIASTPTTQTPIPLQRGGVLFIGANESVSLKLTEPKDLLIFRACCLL

Structure (SMILES)	inhibition
CCOCCCNC(=S)Nc1ccc2nc(N3CCCC3)cc(C)c2c1	50.2% (active)
Cc1c(Br)c([N+](=O)[O-])nn1CC(=O)NCCc1c[nH]c2ccccc12	6.1%
CSc1nc2c(c(=O)n1C)SC(C)C2 (configuration not stated)	4.1%
CCc1ccccc1NC1Nc2cc(C)nn2S1 (configuration not stated)	27.6%
O=C(NC1CCCCC1)C1CCN(S(=O)(=O)c2cccs2)CC1	5.6%
Oc1cc2c(cc1C(c1ccc(Cl)c(Cl)c1)N1CCCC1)OCO2 (configuration not stated)	59.9% (active)
COC1(NC(=O)c2ccccc2)C(C)=CC(=O)C=C1C	6.7%
O=C(N/N=C/c1ccc(-c2cccc([N+](=O)[O-])c2)o1)[C@H]1C[C@@H]1c1ccccc1	8.6%
CSc1sc(C)cc1C1C(C#N)=C(N)N(c2cccnc2)C2=C1C(=O)CCC2 (configuration not stated)	13.3%
O=C1C2C3C=CC(CC3)C2C(=O)N1/N=C/c1ccc(O)c(O)c1 (configuration not stated)	-11.1%
CCOC(=O)c1ccc(S(=O)(=O)N2CCN(S(=O)(=O)CC)CC2)cc1	4.2%
Fc1cc(F)cc(NC(=S)N2CCC(c3ccccc3)C2)c1 (configuration not stated)	-2.1%
CCC(C)(C)n1nnnc1C(c1ccncc1)N1CCC(C)CC1 (configuration not stated)	-5.6%
Nc1nc(SCc2c(Cl)cccc2Cl)n[nH]1	-8.6%
N#CC1=C(N)N(c2ccccc2C#N)C2=C(C(=O)CCC2)C1c1ccsc1 (configuration not stated)	19.7%
CSc1cccc(NC(=O)C2CCN(S(C)(=O)=O)CC2)c1	5.6%
Cc1ccc(N=Cc2cc(Br)cc(Cl)c2O)cc1	50.8% (active)
S=C(NCCN1CCOCC1)N/N=C/c1ccccc1	3.7%
CCCN1C(=O)/C(=C\C=C2\N(CC)c3ccccc3C2(C)C)SC1=S	18.5%
CCn1cc(C(=O)O)c(=O)c2cnc(N3CCN(C(=O)Nc4cccc5ccccc45)CC3)nc21	58.3% (active)
Clc1cccc(-c2nnc3sc(-c4ccc5c(c4)OCO5)nn23)c1	6%
CCOC(=O)N1CCN(C(=O)Nc2ccc3nccnc3c2)CC1	55.1% (active)
CCC(C)(C)n1nnnc1C(c1cc2cc(C)ccc2[nH]c1=O)N1CCCc2ccccc21 (configuration not stated)	21.8%
COc1ccc(OC)c(-c2c3cc(O)c(=O)cc-3oc3cc(O)c(O)cc23)c1	55.4% (active)
COc1ccc(NC(=S)Nc2ncccc2C)c(OC)c1	10.1%

Structure (SMILES)	inhibition
CC(C)CC(=O)NC(=S)Nc1ccc(S(=O)(=O)N2CCCC2)cc1	-1%
CCOC(=O)c1ccc(NC(=O)CSc2nnc(CNc3ccc(OC)cc3)n2C)cc1	53.5% (active)
C[C@@H]1O[C@@H](OC[C@H]2O[C@@H](Oc3c(-c4ccc(O)c(O)c4)oc4cc(O)cc(O)c4c3=O)[C@H](O)[C@@H](O)[C@@H]2O)[C@H](O)[C@H](O)[C@H]1O	18.4%
Cc1cccc(NC(=O)C2(c3ccccc3)CCOCC2)c1	-5.7%
CC1CCCC(C)N1/N=C/c1ccc(Cl)cc1 (configuration not stated)	-10.4%
O=C(O)[C@H]1CCCC[C@H]1C(=O)Nc1cc([N+](=O)[O-])ccc1F	-7.1%
O=C(CN1N=C(c2ccc(Cl)cc2)CCC1=O)NCc1cccs1	59.2% (active)
CC(NC(=O)c1cc2ccccc2o1)c1ccccc1 (configuration not stated)	-9.3%
S=C(Nc1ccc2cn[nH]c2c1)Nc1ccccc1Cl	42.1%
CCCn1cc(S(=O)(=O)CC(=O)Nc2ccc(OC)cc2OC)c2ccccc21	56.6% (active)
CC(NC(=O)C1CCCN1C(=O)OCc1ccccc1)c1ccccc1 (configuration not stated)	-0.5%
CC(C)Cn1[nH]c2c3c(ccc2c1=O)C(=O)c1ccccc1C3=O	60.3% (active)
CCOc1cc(N2CCOCC2)c(OCC)cc1NC(C)C(=O)N1CCC(C)CC1 (configuration not stated)	59.1% (active)
CC(C)(C)NC(=O)Nc1ccc2nccnc2c1	35.1%
CO/N=C/CC(=O)c1cnc(-c2ccccc2)s1	57.6% (active)
COc1ccc(CN=CC2=C(O)CC(C)(C)CC2=O)cc1	12.4%
CC(C)C(C)NC(=O)CN1C(=O)NC2(CCCc3ccccc32)C1=O (configuration not stated)	-2.2%
O=C(NC12CC3CC(CC(C3)C1)C2)c1cc2nc(-c3ccco3)cc(C(F)(F)F)n2n1	7.3%
O=C(c1ccco1)c1coc2c1cc(O)c1ccccc12	51.1% (active)
CCN(C(=O)c1ccc(NC(C)=O)cc1)c1ccccc1C	-3%
CN(c1ccccc1)S(=O)(=O)c1cccc(C(=O)OCC(=O)NCCCN2CCCC2=O)c1	-7.4%
Cc1cccc(OCC(=O)OCC(=O)c2c(N)n(C)c(=O)n(C)c2=O)c1C	3.8%
COc1cc(OC)c(Cl)cc1N	44.9%
Cc1nn(-c2ccccc2)c2[nH]c(=O)c(CNCc3ccc4c(c3)OCO4)cc12	2.9%
COc1ccc2ccccc2c1C(O)c1nccn1C (configuration not stated)	64.7% (active)

Structure (SMILES)	inhibition
c1ccc2c(NCCCN3CCOCC3)c3ccccc3nc2c1	8.7%
COc1ccc(CC(=O)Nc2ccc(OC)c(NC(=O)c3ccco3)c2)cc1	11.2%
CCN(CC)S(=O)(=O)c1cccc(C(=O)OCC(=O)NC(C)c2ccccc2)c1 (configuration not stated)	-2.8%
Cc1ccccc1Cc1ccc(Cl)nn1	-8.8%
O=S(=O)(Nc1nc2ccccc2nc1Cl)c1ccc(Cl)cc1	-2.7%
CCOc1ccc(NC(=O)CN2CCN(CC(=O)Nc3ccc4c(c3)OCCO4)CC2)cc1	-12.8%
CCC1Cc2c(nc(N)c3c(N)nc(N4CCOCC4)c(C#N)c23)O1 (configuration not stated)	61.5% (active)
O=C(Cc1c(Cl)cccc1Cl)OCC(=O)N1CCc2ccccc2C1	-1%
CC(C)NC(=O)COc1ccccc1C#N	-4.6%
COc1ccccc1N/C=C1/Sc2cc(Cl)ccc2NC1=O	3%
CCOC(=O)C1(Cc2ccccc2C)CCCN(Cc2ccc(NC(C)=O)cc2)C1 (configuration not stated)	-4.1%
CN(C)/N=C/c1cc([N+](=O)[O-])ccc1O	9.8%
O=C(COc1cccc2cccnc12)NCc1cccs1	37.7%
Cc1cccc(N)c1-c1c(C)cccc1N	5.8%
Cc1cc(C)n(CCCO)c(=O)c1C#N	-3.9%
CCCC(=O)Nc1cc(Cl)ccc1C	-0.2%
CCOC(=O)/C(=C/c1c(C)n(C)c2ccc([N+](=O)[O-])cc12)C(C)=O	2.1%
O=C(O)c1ccc(COc2ccccc2/C=C2\NC(=O)N(Cc3ccc(F)cc3)C2=O)cc1	-7.9%
Cc1ccc(C)c(NC(=O)CSc2n[nH]c(-c3ccncc3)n2)c1	4.4%
CCN(C(=O)COC(=O)c1ccc2[nH]c3c(c2c1)CCCC3)C1CCS(=O)(=O)C1 (configuration not stated)	-6%
CCOc1cc(NC(=S)Nc2cccc(C)c2)c(OCC)cc1NC(=O)CC(C)C	17.5%
CCN(CC)P(=O)(Nc1ccc(SC(F)F)cc1)c1ccc(N(C)C)cc1NC(=O)c1ccco1 (configuration not stated)	35.4%
Cc1[nH][nH]c(=O)c1C(c1ccc(-c2ccc(Cl)c(Cl)c2)o1)c1c(C)[nH][nH]c1=O	-45.1%
COc1ccc(C(=O)C2C(c3ccc(-c4ccccc4[N+](=O)[O-])o3)NC(=O)NC2(O)C(F)(F)F)cc1 (configuration not stated)	43.4%
O=S(=O)(O/N=C1\CCCc2ccccc21)c1ccccc1	-10.1%

Structure (SMILES)	inhibition
CCOC(=O)Cc1csc(NC(=O)CSc2nnc(Cc3csc(N)n3)n2C)n1	14.4%
Nc1nc(Cl)cc(Sc2ccc3ccccc3c2)n1	1%
CCOC(=O)Cc1csc(NC(=O)NC2(C(F)(F)F)Oc3ccccc3O2)n1	21.4%
Cc1cc(C)c2c(N)c(C(=O)NNC(=O)c3ccccc3)sc2n1	2.3%
COc1ccccc1-c1nc2ccccc2nc1-c1ccccc1OC	2.8%
Cc1csc(/C(C#N)=N/O)n1	8.3%
CCOC(=O)c1cc2c(ccn2C)n1Cc1ccccc1Cl	50.5% (active)
CCN(CC)Cc1cc(C(C)=O)ccc1O	-8.6%
COc1cccc(-c2nnc(SCC(=O)Nc3cc(C)on3)n2C)c1	-5.8%
Cc1ccc(C)n1-c1ccccc1N	57.3% (active)
COc1ccc(C2C(C#N)=C(N)OC3=C2C(=O)CCC3)cc1OC (configuration not stated)	-4%
O=C(NCC(c1cccnc1)N1CCN(c2ccccc2)CC1)C1CCCCC1 (configuration not stated)	8.8%
CCCOC(=O)c1cc(NC(=O)/C=C/c2ccccc2)ccc1O	14.7%
CCOC(=O)c1c(OCC)[nH]c2ccc(O)cc12	-2.7%
O=S(=O)(NCc1ccccc1)c1cccc(S(=O)(=O)N2CCOCC2)c1	4.1%
Cc1nn(-c2ccccn2)c2c1-c1nc(N3CCOCC3)ncc1CC2	57.5% (active)
O=C(OCC(=O)N1CCN(C(=O)c2ccco2)CC1)c1cc(-c2cccc(Br)c2)nc2ccccc12	9.6%
O=C(O)c1ccc(COc2ccc3ccccc3c2/C=C2/NC(=O)N(c3ccccc3)C2=O)cc1	22.6%
Cc1sc(NC(=O)CCCC(=O)O)c(C(N)=O)c1-c1ccccc1	-5.5%
O=C(CN1CCCCC1)N1c2ccccc2Oc2ccccc21	-7.7%
Cc1ccc2nc(N3CCN(c4ccccc4F)CC3)c(C=O)c(=O)n2c1	19.9%
Cc1cc(C)c(O)c(N)c1	61.3% (active)
